The values below come from PubChem BioAssay (EPA / NIEHS).

Where “and” joins values, the source holds several entries; their conditions need not be identical. Equal entries are not always repeated. Inconclusive results are not listed. Calls of active or inactive are those of the source. The calls were made as follows, unless noted: active = hit-call score of the fitted dose curve at least 0.9, where 1 is the maximum; inconclusive = response in the unintended direction; inactive = score below 0.9.

Read-out in assay [1]: xenobiotic metabolism (CYP1A1), CYP1A1 (gene 1543)
The assay can be described thus: CLD_CYP1A1_6hr: CellzDirect (CLD) Gene Expression Assay for xenobiotic metabolism (CYP1A1) at 6 hours (AID 2283661).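 As to AC50: potency for transcript induction above DMSO vehicle baseline.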 The essentials:
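Primary human hepatocytes from two donors, compound versus 0.2% DMSO vehicle. CYP1A1 mRNA measured 6 h after dosing by quantitative nuclease protection assay with chemiluminescent read-out; induction fitted relative to DMSO, cytotoxicity flagged by microscopy.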

Read-out in assay [2]: xenobiotic metabolism (CYP1A2), CYP1A2 (gene 1544)
In words: CLD_CYP1A2_6hr: CellzDirect (CLD) Gene Expression Assay for xenobiotic metabolism (CYP1A2) at 6 hours (AID 2283663).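 As to AC50: potency is for induction meaning a rise in mRNA above DMSO.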 The essentials:
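Primary human hepatocytes from two donor preparations, dosed daily with multiple concentrations in 0.2% DMSO and harvested at 6 h. CYP1A2 mRNA induction measured by chemiluminescent qNPA, gain of signal fitted against DMSO; cytotoxicity flagged morphologically.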

The nature of assay [3]: Tanguay_ZF_120hpf_TR_legacy: (Legacy) Oregon State University Tanguay Lab 120 Hour Post-fertilization zebrafish Assay for Touch Response (AID 2283667). The method, boiled down:
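Tropical 5D wild-type zebrafish embryos statically exposed to 120 hpf at 28°C, sealed and dark-covered, 0.64% DMSO final; touch response scored as present/absent by brightfield microscopy at 120 hpf. Trimethyltin chloride 5 uM positive control; dead embryos not scored.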

Read-out in assay [4]: organic anion transporter (SLCO1B1), SLCO1B1 (gene 10599)
In words: CLD_SLCO1B1_6hr: CellzDirect (CLD) Gene Expression Assay for organic anion transporter (SLCO1B1) at 6 hours (AID 2283668).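 Also: active means mRNA induction above DMSO baseline.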 The method, boiled down:
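Primary human hepatocytes dosed daily with test chemicals (multiple concentrations) in 0.2% DMSO vehicle; harvested at 6 h. SLCO1B1 mRNA quantified by qNPA chemiluminescence, fitted as gain-of-signal versus DMSO; cytotoxicity from phase-contrast morphology flagged alongside.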

Read-out in assay [5]: glucuronosyltransferase (UGT1A1), UGT1A1 (gene 54658)
The assay can be described thus: CLD_UGT1A1_6hr: CellzDirect (CLD) Gene Expression Assay for glucuronosyltransferase (UGT1A1) at 6 hours (AID 2283672). The method, boiled down:
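Primary human hepatocytes from two donor preparations, dosed with fresh solutions in 0.2% DMSO, harvested at 6 h. UGT1A1 mRNA measured by qNPA chemiluminescence; induction fitted upward versus DMSO.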

Read-out in assay [6]: xenobiotic metabolism (CYP1A1), CYP1A1 (gene 1543)
The assay can be described thus: CLD_CYP1A1_24hr: CellzDirect (CLD) Gene Expression Assay for xenobiotic metabolism (CYP1A1) at 24 hours (AID 2283673).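 Also: CYP1A1 mRNA level by quantitative nuclease protection with chemiluminescence.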 The method, boiled down:
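Primary human hepatocytes dosed daily with fresh solutions in 0.2% DMSO vehicle. mRNA measured at 24 h by quantitative nuclease protection assay with chemiluminescence; gain-of-signal fit versus DMSO, with morphology-based cytotoxicity flags.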

Assay [7] can be described thus: CLD_ACTIN_6hr: CellzDirect (CLD) Gene Expression Assay for Baseline Control (Actin) at 6 hours (AID 2283676).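 Also: active means increased actin mRNA relative to DMSO vehicle.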 The method, boiled down:
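Primary human hepatocytes dosed with fresh chemical solutions (vehicle 0.2% DMSO), harvested at 6 h. Actin mRNA quantified by quantitative nuclease protection assay with chemiluminescent read-out, as background control relative to DMSO.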

Assay [8] is described as follows: CCTE_Padilla_ZF_144hpf_TERATOSCORE: (Legacy) CCTE's 144 Hour Post-fertilization zebrafish Assay Teratoscore, Padilla Lab (AID 2283679; active = hit-call score of the fitted dose curve at least 0.9, where 1 is the maximum; inactive = score below 0.9;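 as to AC50: zebrafish embryos with chorions exposed by immersion from 6-8 hpf to 5 dpf with daily renewal; teratogenicity score from eye scoring of death hatching and malformations at 144 hpf; higher score means more developmental defects relative to DMSO baseline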). The method, boiled down: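 Larvae scored by eye at 144 hpf for death, hatching and malformations after a day in clean Hanks'. Before that, daily-renewed exposure at 80 uM (0.4% DMSO, 26C) from roughly 6-8 hpf through 5 dpf, 4 embryos per chemical.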

Read-out in assay [9]: xenobiotic metabolism (CYP1A2), CYP1A2 (gene 1544)
In words: CLD_CYP1A2_24hr: CellzDirect (CLD) Gene Expression Assay for xenobiotic metabolism (CYP1A2) at 24 hours (AID 2283683). The essentials: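 Primary human hepatocytes from two donor preparations dosed daily with multiple concentrations of chemical, 0.2% DMSO vehicle. CYP1A2 mRNA at 24 h quantified by qNPA chemiluminescence; gain of signal analyzed relative to DMSO. Cytotoxicity flagged by phase-contrast morphology.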

Read-out in assay [10]: ABC Transporter (ABCB1), ABCB1 (gene 5243)
In words: CLD_ABCB1_24hr: CellzDirect (CLD) Gene Expression Assay for ABC Transporter (ABCB1) at 24 hours (AID 2283684).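 As to AC50: potency for increase in ABCB1 mRNA relative to DMSO vehicle.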 The method, boiled down:
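Primary human hepatocytes, two donor preparations, dosed daily with fresh solutions; vehicle 0.2% DMSO; harvested at 24 h. ABCB1 mRNA measured by quantitative nuclease protection assay (chemiluminescence); morphology-based cytotoxicity annotated.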

Read-out in assay [11]: Cytochrome P450 2B6 (Homo sapiens) (UniProt P20813)
In words: CLD_CYP2B6_24hr: CellzDirect (CLD) Gene Expression Assay for xenobiotic metabolism (CYP2B6) at 24 hours (AID 2283686). The essentials:
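Primary human hepatocytes dosed daily for two days with fresh solutions, harvested at 24 hours; mRNA induction quantified by qNPA chemiluminescence, gain of signal vs 0.2% DMSO vehicle. Cytotoxicity annotated from phase-contrast morphology.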

Read-out in assay [12]: Cytochrome P450 2C9 (Homo sapiens) (UniProt P11712)
In words: CLD_CYP2C9_24hr: CellzDirect (CLD) Gene Expression Assay for xenobiotic metabolism (CYP2C9) at 24 hours (AID 2283688). The essentials:
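Primary human hepatocytes from two donor preparations, dosed daily for two days at multiple concentrations; vehicle 0.2% DMSO. CYP2C9 mRNA induction at 24 h measured by qNPA chemiluminescence relative to DMSO; cytotoxicity annotated from morphology.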

Read-out in assay [13]: Cytochrome P450 3A4 (Homo sapiens) (UniProt P08684)
In words: CLD_CYP3A4_24hr: CellzDirect (CLD) Gene Expression Assay for xenobiotic metabolism (CYP3A4) at 24 hours (AID 2283689). The essentials:
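Primary human hepatocytes from two donors dosed daily with fresh compound for two days, 0.2% DMSO vehicle. CYP3A4 mRNA at 24 hr by qNPA chemiluminescence; gain-of-signal fit versus DMSO, cytotoxicity flagged by morphology.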

Read-out in assay [14]: alkyl and aryl transferase (GSTA2), GSTA2 (gene 2939)
In words: CLD_GSTA2_24hr: CellzDirect (CLD) Gene Expression Assay for alkyl and aryl transferase (GSTA2) at 24 hours (AID 2283693). The essentials:
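Primary human hepatocytes (two donor preparations) dosed daily for two days with chemicals at multiple concentrations (vehicle 0.2% DMSO); GSTA2 mRNA at 24 h measured by qNPA chemiluminescence, gain-of-signal versus DMSO.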

Assay [15] relates to Thyroperoxidase (TPO), gene 54314. The assay can be described thus: CCTE_Simmons_AUR_rTPO: CCTE's Amplex UltraRed Assay for Thyroperoxidase (TPO) Inhibition, Simmons Lab (AID 2283662).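 As to AC50: potency for loss of signal meaning inhibition of peroxidase activity.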 The essentials:
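Rat thyroid microsomal TPO + 25 uM AUR in 200 mM K phosphate; cpd 5 nM–87.5 uM [final], 8 conc, 0.5% DMSO; 300 uM H2O2 starts rxn; 37C dark 30 min; endpoint FI 544/590 nm; n=3.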

The nature of assay [16]: CCTE_Simmons_CellTiterGLO_HEK293T: Viability Assessment in CCTE's Assays for Thyroperoxidase (TPO) Inhibition, Simmons Lab (AID 2283665).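 As to AC50: cells exposed to compound for 24 h before readout; actives reduce ATP signal below DMSO vehicle meaning cytotoxicity.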 The essentials: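 HEK293T cells in DMEM with 1% FBS were dosed with 8 concentrations (5 nM–87.5 uM final, 0.5% DMSO) for 24 hr at 37C; ATP content was read by CellTiter-Glo luminescence, loss-of-signal versus DMSO, three biological replicates.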
A general note: ATP-based viability assays read luminescence as a measure of living cells.

Read-out in assay [17]: Cytochrome P450 2B6 (Homo sapiens) (UniProt P20813)
The assay can be described thus: CLD_CYP2B6_6hr: CellzDirect (CLD) Gene Expression Assay for xenobiotic metabolism (CYP2B6) at 6 hours (AID 2283677).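 Also: actives raise CYP2B6 transcript above DMSO baseline so AC50 marks an inducer.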 The method, boiled down: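 Primary human hepatocytes dosed with chemicals at multiple concentrations, vehicle 0.2% DMSO; CYP2B6 mRNA induction measured 6 h after dosing by quantitative nuclease protection assay with chemiluminescence, gain of signal fitted relative to DMSO.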

Assay [18] in a line: CLD_ACTIN_24hr: CellzDirect (CLD) Gene Expression Assay for Baseline Control (Actin) at 24 hours (AID 2283670). The method, boiled down:
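Primary human hepatocytes dosed over multiple concentrations with 0.2% DMSO vehicle; actin mRNA measured at 24 h by qNPA chemiluminescence. Background control endpoint, fitted as gain of signal versus DMSO.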

Read-out in assay [19]: HMG-CoA synthase (HMGCS2), HMGCS2 (gene 3158)
In words: CLD_HMGCS2_24hr: CellzDirect (CLD) Gene Expression Assay for HMG-CoA synthase (HMGCS2) at 24 hours (AID 2283691). The essentials:
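Primary human hepatocytes from two donor preparations, dosed daily with fresh solutions; vehicle 0.2% DMSO, 24 h harvest. HMGCS2 mRNA quantified by qNPA with S1 nuclease digestion and chemiluminescence; gain fitted versus DMSO, cytotoxicity annotated by morphology.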

Read-out in assay [20]: Cytochrome P450 (CYP24A1_1), CYP24A1 (gene 1591)
The assay can be described thus: LTEA_HepaRG_CYP24A1_1: Life Technologies and Expression Analysis (LTEA) Assay for Cytochrome P450 (CYP24A1_1) using HepaRG (AID 2283671; active = hit-call score of the fitted dose curve at least 0.9, where 1 is the maximum; inactive = score below 0.9). The conditions noted are these: mRNA level, 48 h; actives raise or lower the signal. The method, boiled down: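 Differentiated human HepaRG cells in serum-free induction medium, exposed 48 h in duplicate to eight half-log concentrations from 100 uM top, 0.5% DMSO. Transcript measured by TaqMan qRT-PCR, normalised to ACTB, GAPDH, POLR2A; bidirectional fitting versus DMSO.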

Cytochrome P450 3A4 (Homo sapiens), sequence (P08684 whole entry, looked up): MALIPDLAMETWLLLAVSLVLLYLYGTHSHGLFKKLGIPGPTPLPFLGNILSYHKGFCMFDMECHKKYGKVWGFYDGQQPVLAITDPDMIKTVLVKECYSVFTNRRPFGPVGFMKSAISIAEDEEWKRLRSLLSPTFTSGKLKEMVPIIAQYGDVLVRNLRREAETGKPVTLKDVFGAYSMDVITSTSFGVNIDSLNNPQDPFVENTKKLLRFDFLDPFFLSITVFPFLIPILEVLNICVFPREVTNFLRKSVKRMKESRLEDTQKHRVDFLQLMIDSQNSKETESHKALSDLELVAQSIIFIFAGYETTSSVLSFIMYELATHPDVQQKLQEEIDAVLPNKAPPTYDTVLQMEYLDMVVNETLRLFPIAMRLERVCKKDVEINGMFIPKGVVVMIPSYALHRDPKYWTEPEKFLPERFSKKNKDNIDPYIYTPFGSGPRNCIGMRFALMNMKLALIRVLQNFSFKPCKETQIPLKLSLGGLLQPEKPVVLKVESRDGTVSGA

As usually defined, the AC50 is the midpoint of the concentration-response curve, whichever way the signal moves. As to `CCC(C)(NC(=O)c1cc(Cl)c(C)c(Cl)c1)C(=O)CCl` (stereo not given), the outcome in assay [1], in assay [2], in [4], in assay [5], in [6] and in assay [7] was inactive. Further, the result in [9], in assay [10], in [12] and in [14] was inactive. Besides, the AC50 in [3] was 57.8 µM (active); in [8], 5.78 µM (active); in [11], 3.97 µM (active); in [13], 4.49 µM (active).
Turning to `COP(=S)(OC)Oc1ccc([N+](=O)[O-])cc1`, the AC50 in [1] was 2.88 µM (active); in assay [15] it was 4.82 µM (active); in assay [2] it was 3.16 µM (active); in assay [17], 0.916 µM (active); in assay [8], 16.1 µM (active); in [9] it was 2.07 µM (active). Further, in assay [11], the half-maximal activity concentration (AC50) was 5.28 µM (active). Also, the result in [16], in [3], in [4], in assay [5], in assay [10] and in assay [12] was inactive. Further, the call in [13] was inactive.
Turning to `CNC(=O)Oc1cccc(N=CN(C)C)c1`, the call in assay [1], in assay [2], in assay [16], in assay [3], in assay [18] and in [5] was inactive. Besides, the compound was classed as inactive in assay [7], in assay [8], in assay [9], in assay [10], in [12] and in [13]. For the same compound, the result in assay [19] and in assay [14] was inactive. In assay [15], the AC50 was 19.8 µM (active).
In the case of `O=S(=O)(O)C(F)(F)C(F)(F)C(F)(F)C(F)(F)C(F)(F)C(F)(F)C(F)(F)C(F)(F)F`, the outcome in assay [1], in assay [15], in [2], in assay [5], in assay [6] and in assay [7] was inactive. In addition, the call in assay [9], in [11], in [12], in [13] and in assay [14] was inactive. Also, the concentration at half-maximal activity (AC50) in assay [16] was 64.1 µM (active) and 57.1 µM (active); in assay [3] it was 9.61 µM (active) and 16.3 µM (active) and 13.3 µM (active); in assay [8] it was 23.8 µM (active) and 45.6 µM (active) and 7.44 µM (active).
For `CCCN(CCOc1c(Cl)cc(Cl)cc1Cl)C(=O)n1ccnc1`, the half-maximal activity concentration (AC50) is 0.0868 µM (active) in assay [1]; 0.0805 µM (active) in assay [2]; 89.5 µM (active) in assay [16]; 5.63 µM (active) in assay [8]; 0.378 µM (active) in [9]; 32.7 µM (active) in assay [10]. The concentration at half-maximal activity (AC50) in assay [11] is 1.89 µM (active); in assay [13], 0.57 µM (active). In addition, the compound was classed as inactive in assay [15], in assay [3], in [20], in assay [5] and in assay [7].
For `CNC(=O)/C=C(\C)OP(=O)(OC)OC`, the compound was classed as inactive in [1], in [2], in [16], in [3], in assay [4] and in assay [5]. In addition, the compound was classed as inactive in assay [8], in assay [9], in assay [12] and in assay [13]. The values for the half-maximal activity concentration (AC50) in assay [15] and in assay [11] were 39.1 µM (active) and 0.000497 µM (active), respectively.
With `CC(C)N(C(=O)COc1nnc(C(F)(F)F)s1)c1ccc(F)cc1`, the call in assay [1], in [15], in assay [2], in assay [3], in assay [4] and in assay [18] was inactive. In addition, the compound was called inactive in assay [5], in [9], in [10], in assay [13] and in assay [14]. Moreover, the AC50 in assay [8] was 39.2 µM (active); in assay [11], 7.16 µM (active).
